This is a sample that favours compounds with a hit; in the whole collection about 3.5% have one here.
FBW7 act: activators of human E3 ligase FBW7 | Q969H0 | AlphaScreen FBW7–phospho-cyclin E peptide binding, activator screen | normalized activity (activation), % at 26.1 µM | actives 0.13% (n = 650,000) | AID 1259310; in the data active = normalized activity above about 1.9%;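 note: purified mutant Fbw7 with reduced substrate affinity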
TEAD-YAP inh: TEAD-YAP interaction inhibition; HEK-TIYL cells, TEAD-Gal4/YAP UAS-luciferase luminescence; inhibition, % at 9.12 µM; actives 1.4% (n = 640,000); in the data active = inhibition above about 32%;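 note: 0% = median of test compound wells and 100% = reference inhibitor wells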
GPR151 ag: human GPR151 activation; Q8TDV0; activation, % at 11.2 µM; actives 1% (n = 650,000); PathHunter beta-arrestin GPR151 cells, luminescence; AID 1508602; in the data active = activation above about 4.9%;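 note: 0% = median of compound wells and 100% = cells with positive control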
Target sequence (Q8TDV0 whole entry, looked up): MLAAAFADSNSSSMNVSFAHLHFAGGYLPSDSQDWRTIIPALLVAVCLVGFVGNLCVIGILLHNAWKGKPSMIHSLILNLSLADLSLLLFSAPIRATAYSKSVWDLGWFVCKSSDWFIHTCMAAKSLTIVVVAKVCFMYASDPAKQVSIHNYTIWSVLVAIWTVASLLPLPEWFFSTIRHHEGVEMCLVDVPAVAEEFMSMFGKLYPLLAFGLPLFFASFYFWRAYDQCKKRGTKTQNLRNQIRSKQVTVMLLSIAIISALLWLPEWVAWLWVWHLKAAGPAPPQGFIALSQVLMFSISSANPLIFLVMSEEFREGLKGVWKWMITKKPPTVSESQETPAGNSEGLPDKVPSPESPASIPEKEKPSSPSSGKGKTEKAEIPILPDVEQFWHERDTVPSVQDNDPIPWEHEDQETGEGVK
MITF primary: inhibitors of human MITF. O75030. AlphaScreen MITF homodimerization, bead proximity signal. AID 1259374. inhibition, % at 2.6 µM. actives 0.91% (n = 650,000); in the data active = inhibition above about 50%;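 note: 0% = vehicle wells with protein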
MITF confirm: confirmation of human MITF inhibitors; shares compounds with MITF primary; AlphaScreen MITF homodimerization, biotin/His-MITF beads; inhibition, % at 2.6 µM; actives 16% (n = 4,700); AID 1259372;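 active = inhibition above a cutoff derived from the DMSO control wells, cut at about 28% in these data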;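 note: 0% = MITF dimer wells with DMSO only; inhibitors lower the bead chemiluminescence by keeping MITF from dimerizing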
AS interf DR: optically interferes with AlphaScreen signal in dose response | shares compounds with MITF primary | AlphaScreen optical interference counterscreen, cell-free | IC50, µM | actives 6% (n = 480); call rule not given here
AS interf ctr: optically interferes with AlphaScreen signal; shares compounds with MITF primary; LysRS AlphaScreen counterscreen, signal interference, triplicate; inhibition, % at 2.6 µM; actives 7.6% (n = 4,700);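 active = inhibition above a cutoff derived from the DMSO control wells, cut at about 30% in these data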
The depositor's hits bear a star; / = no result given.

SMILES	FBW7 act	TEAD-YAP inh	GPR151 ag	MITF primary	MITF confirm	AS interf ctr	others
CC(C)(C)CC(=O)NCC(c1ccco1)S(=O)(=O)c1ccc(F)cc1 (centres undefined)	0	2	0	10	/	/
c1ccc(CN2CCC(Nc3ncnc4nc(Nc5ccc(N6CCOCC6)cc5)[nH]c34)CC2)cc1	0	3	0	9	/	/
Nn1c(SCC(=O)N2CCCC2)nnc1-c1ccc(Cl)cc1Cl	0	-4	-1	-9	/	/
O=[N+]([O-])c1cc(C(F)(F)F)ccc1Sc1ncnc2nc[nH]c12	0	6	0	4	/	/
CCc1ccc(CN2CCN(Cc3ccc(OC)cc3OC)CC2)cc1	1	-10	-1	66*	-9	-2
Cc1nccn1CCOc1ccc(Cl)cc1	0	-18	-1	63*	18	-7
CCOC(=O)c1c(-c2ccc(C)cc2)csc1NC(=O)CCN1CCN(CC)CC1	0	-4	0	53*	4	3
CCOc1cc(/C=N\NC(=O)c2ccc(N)cc2)ccc1OCc1ccccc1	0	-1	2	7	/	/
c1ccc(N2CCN(C3CCN(Cc4ccccn4)CC3)CC2)cc1	0	-3	1	54*	4	7
COc1ccc(C)cc1NC(=O)NCc1ccco1	0	-13	-1	5	/	/
Cc1ccc(CN2CCC(C(=O)N3CCc4ccccc4C3)CC2)o1	0	-7	2	54*	11	17
COc1ccc(CN2CCc3nnc(C(NS(C)(=O)=O)C(C)C)n3CC2)c(OC)c1 (centres undefined)	0	-2	2	0	/	/
O=C(COc1ccc2ccc(=O)oc2c1)c1cccc([N+](=O)[O-])c1	0	-4	0	-27	/	/
Cc1nn(C(=O)C2CCCN2S(=O)(=O)c2ccc(Cl)cc2)c(C)c1Sc1ccc([N+](=O)[O-])cc1 (centres undefined)	0	0	-1	67*	12	17
Cc1ccc(C(=O)Nc2c3c(nn2-c2ccccc2C)CSC3)cc1	0	2	1	71*	11	16
COc1cc(C(=O)O/N=C2/C(=O)N(C)c3ccccc32)cc(OC)c1OC	0	13	2	-22	/	/
CCOc1cc(/C=C(\C#N)C(=O)NCCCOC)ccc1OCc1ccccc1Cl	0	11	3	6	/	/
COc1ccccc1N=c1scc(-c2ccc3c(c2)NC(=O)CO3)n1CC1CCCO1 (centres undefined)	1	1	4	26	/	/
C/C(=N/O)c1ccc2ccccc2c1	0	-6	-1	6	/	/
Cc1c(Cl)cccc1NC(=O)C(=O)NC(C)c1ccccc1 (centres undefined)	0	3	1	1	/	/
CCOC(=O)c1c(N2C(N)=C(C#N)C(c3cccc([N+](=O)[O-])c3)C3=C2CC(C)(C)CC3=O)sc2c1CCCC2 (centres undefined)	0	1	-1	6	/	/
O=C(NCc1ccco1)c1ccc(N2CCC3(CC2)OCCO3)c([N+](=O)[O-])c1	0	-1	0	9	/	/
CCc1nc2sccn2c(=O)c1C(=O)NCc1cccc(OC(F)(F)F)c1	1	8	0	15	/	/
COc1ccc(C(=O)/C=C(\C)Nc2ccc(N3CCOCC3)cc2)cc1	0	4	1	-3	/	/
CC1CCCC(N2CCN(C(=O)c3ccncc3)CC2)C1 (centres undefined)	0	-5	2	53*	-6	-5
SMILES	FBW7 act	TEAD-YAP inh	GPR151 ag	MITF primary	MITF confirm	AS interf ctr	others
O=S(=O)(c1ccc2ccccc2c1)N1CCC(N2CCN(Cc3ccccc3)CC2)CC1	0	11	-2	57*	6	15
COc1ccc(OC)c(CN2CCOCC2)c1	0	3	-1	1	/	/
CC(=O)N(C1=C(N2CCCCC2)C(=O)c2ccccc2C1=O)c1ccc(F)c(F)c1	0	6	-3	34	/	/
Cc1ccc(OCC(=O)NC2CCCCC2)cc1C	0	-18	-1	-4	/	/
CCCOC(=O)c1cccc(NC(=O)CCN2C(=O)c3ccccc3C2=O)c1	0	2	4	7	/	/
COc1ccc(Br)cc1CN1CCN(Cc2cccn2C)CC1	0	1	1	67*	19	16
CC(C)NC(=O)C1CCN(Cc2cccc(OCc3ccccc3)c2)CC1	1	5	0	57*	-10	-6
O=C(CCNS(=O)(=O)c1ccc2[nH]c(=O)ccc2c1)N1CCC(N2CCCCC2)CC1	0	2	4	-5	/	/
CC1CCN(C2CCN(Cc3ccc([N+](=O)[O-])cc3)CC2)CC1	0	14	-1	60*	-5	-2
CCOc1ccccc1/C=N\NC(=O)c1ccco1	0	-42	0	70*	2	9
CCn1c2ccccc2c2cc(CN3CCN(Cc4ccc(SC)cc4)CC3)ccc21	0	12	-1	63*	13	19
O=C(NC(c1ccccc1)c1ccccc1)c1ccccc1Br	0	-1	0	13	/	/
COc1ccc(CCNC(=O)NC2CC(=O)N(c3cccc(F)c3)C2)cc1 (centres undefined)	0	-3	1	-3	/	/
Cc1cccc(-n2nc([N+](=O)[O-])c(=Nc3ccc(F)cc3)n2O)c1	0	-15	-1	72*	9	6
COc1cc(CN2C(=O)C(C)Oc3cccnc32)cc(OC)c1 (centres undefined)	0	-5	0	-14	/	/
COC(=O)C1=C(C)NC2=C(C(=O)CC(c3ccccc3)C2)C1c1ccc(O)c([N+](=O)[O-])c1 (centres undefined)	0	9	0	18	/	/
O=C(C1CCN(Cc2ccc(F)cc2)CC1)N1CCN(Cc2ccccc2)CC1	0	2	1	62*	7	14
CCN(CC(=O)Nc1cccc(OC)c1)Cc1cc(=O)oc2cc(NC(C)=O)ccc12	0	8	-1	54*	24	-6
CCc1nn2c(=O)c(S(=O)(=O)NCc3ccc(F)cc3)c(C)nc2s1	0	10	1	-10	/	/
CCN(CC)CCNS(=O)(=O)c1ccc2[nH]cc(C(=O)O)c(=O)c2c1	0	2	0	52*	5	5
CN(C)CCOCCOc1cccc2ccccc12	0	14	0	63*	-1	-1
Cc1ncn(-c2ccc(N(C)c3ncc4cccc(-c5ccn[nH]5)c4n3)cc2)n1	1	15	0	58*	57*	10	AS interf DR=>6.5
CCOc1ccc(NC(=O)c2cc3c(=O)n4ccccc4nc3n2C)cc1	0	-12	-1	4	/	/
COc1cccc(N2CCN(C(=O)CCC3(Cc4cccs4)CCC(=O)N3)CC2=O)c1 (centres undefined)	0	-4	-2	12	/	/
Nc1ncc(-c2ccncc2)nc1NCc1ccccc1	0	7	2	-2	/	/
O=C(C1CCCN(Cc2cccc([N+](=O)[O-])c2)C1)N1CCCCCC1 (centres undefined)	0	5	0	69*	13	16
CCOC(=O)c1c(NC(=O)CN2CCN(CC)CC2)sc(C)c1C	0	5	-1	86*	6	2

Source: PubChem
